According to PubChem BioAssay AID1159580 (chemical genetic matrix, 2015):
Among all 5,500 compounds or so, about 2,000 (36%) were called active. About 18% were inconclusive and are not listed. Cut-off read from the data, not from the text of the source: active = normalized growth mostly below about 0.91 (no sharp cut-off); inconclusive = no clear call, values can overlap the other calls; inactive = mostly above about 0.92. The list shows a part of the results.

Assay: chemical genetic growth profiling, strain panel (AID 1159580);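 note: tested at 20 µM; growth read once vehicle control cultures reached saturation at 30 °C; 1 = growth at the plate median or of vehicle wells; lower values mean less growth of the strain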
Details: growth OD

Measured: normalized growth

CC1=C2C(O)C(=O)OC3CC4C(C)(C)C(=O)C=C[C@]4(C)C(CC1)[C@]23C (some centres not stated)
inactive: S. cerevisiae deletion strains, locus YJR043C, strain POL32, hits give low values 1.01 | S. cerevisiae deletion strains, locus YJR066W, strain TOR1, hits give low values 0.967 | S. cerevisiae deletion strains, locus YJR075W, strain HOC1, hits give low values 1.03 | S. cerevisiae deletion strains, locus YKL009W, strain mrt4, hits give low values 1.03 | S. cerevisiae deletion strains, locus YKL068W, hits give low values 1.01 | S. cerevisiae deletion strains, locus YKL085W, strain MDH1 (second series), hits give low values 1 | S. cerevisiae deletion strains, locus YKL085W, strain MDH1, hits give low values 1 | S. cerevisiae deletion strains, locus YKL160W, strain elf1, hits give low values 1 | S. cerevisiae deletion strains, locus YKR001C, strain vps1, hits give low values 0.996 | S. cerevisiae deletion strains, locus YKR026C, strain gcn3, hits give low values 1.01 | S. cerevisiae deletion strains, locus YKR091W, strain srl3, hits give low values 1.01 | S. cerevisiae deletion strains, locus YLL001W, strain dnm1, hits give low values 0.992 | S. cerevisiae deletion strains, locus YLL026W, hits give low values 1.01 | S. cerevisiae deletion strains, locus YLL041C, strain sdh2, hits give low values 1.02 | S. cerevisiae deletion strains, locus YLR027C, strain aat2, hits give low values 1 | S. cerevisiae deletion strains, locus YLR039C, strain RIC1, hits give low values 1.15 | S. cerevisiae deletion strains, locus YLR058C, strain SHM2, hits give low values 1.03 | S. cerevisiae deletion strains, locus YLR102C, strain apc9, hits give low values 1.02 | S. cerevisiae deletion strains, locus YLR113W, strain HOG1, hits give low values 0.984 | S. cerevisiae deletion strains, locus YLR221C, strain rsa3, hits give low values 1.03 | S. cerevisiae deletion strains, locus YLR258W, strain gsy2, hits give low values 1.01 | S. cerevisiae deletion strains, locus YLR262C, strain YPT6 (second series), hits give low values 1.06 | S. cerevisiae deletion strains, locus YLR268W, strain sec22, hits give low values 1.02 | S. cerevisiae deletion strains, locus YLR320W, strain mms22, hits give low values 1.01 | S. cerevisiae deletion strains, locus YLR342W, strain FKS1 (second series), hits give low values 1.03 | S. cerevisiae deletion strains, locus YLR342W, strain FKS1, hits give low values 1.01 | S. cerevisiae deletion strains, locus YLR357W, strain rsc2, hits give low values 1.02 | S. cerevisiae deletion strains, locus YLR370C, strain arc18, hits give low values 1 | S. cerevisiae deletion strains, locus YLR371W, strain rom2, hits give low values 0.985 | S. cerevisiae deletion strains, locus YLR384C, strain iki3, hits give low values 1.02 | S. cerevisiae deletion strains, locus YLR418C, strain cdc73, hits give low values 1.07 | S. cerevisiae deletion strains, locus YML016C, strain PPZ1, hits give low values 1.02 | S. cerevisiae deletion strains, locus YML032C, strain rad52, hits give low values 1 | S. cerevisiae deletion strains, locus YML120C, strain ndi1, hits give low values 1 | S. cerevisiae deletion strains, locus YML124C, strain tub3, hits give low values 1.01 | S. cerevisiae deletion strains, locus YMR058W, strain fet3, hits give low values 1.01 | S. cerevisiae deletion strains, locus YMR078C, strain ctf18, hits give low values 1.02 | S. cerevisiae deletion strains, locus YMR125W, strain sto1, hits give low values 1.01 | S. cerevisiae deletion strains, locus YMR129W, hits give low values 1.01 | S. cerevisiae deletion strains, locus YMR205C, strain PFK2, hits give low values 1 | S. cerevisiae deletion strains, locus YMR223W, strain ubp8, hits give low values 1.01 | S. cerevisiae deletion strains, locus YMR231W, strain pep5, hits give low values 1.01 | S. cerevisiae deletion strains, locus YMR307W, strain GAS1, hits give low values 1.03 | S. cerevisiae deletion strains, locus YNL067W, strain RPL9B, hits give low values 1.05 | S. cerevisiae deletion strains, locus YNL071W, strain lat1, hits give low values 0.999 | S. cerevisiae deletion strains, locus YNL128W, strain TEP1, hits give low values 1.02 | S. cerevisiae deletion strains, locus YNL183C, strain NPR1, hits give low values 0.978 | S. cerevisiae deletion strains, locus YNL209W, strain ssb2, hits give low values 1.01 | S. cerevisiae deletion strains, locus YNL233W, strain BNI4, hits give low values 1.06 | S. cerevisiae deletion strains, locus YNL248C, strain rpa49, hits give low values 1.01 | S. cerevisiae deletion strains, locus YNL250W, strain rad50, hits give low values 1.03 | S. cerevisiae deletion strains, locus YNL271C, strain bni1, hits give low values 1.02 | S. cerevisiae deletion strains, locus YNL298W, strain CLA4, hits give low values 1 | S. cerevisiae deletion strains, locus YNL307C, strain MCK1, hits give low values 1.03 | S. cerevisiae deletion strains, locus YNL322C, strain KRE1 (second series), hits give low values 1.04 | S. cerevisiae deletion strains, locus YNR049C, strain mso1, hits give low values 1.01 | S. cerevisiae deletion strains, locus YNR052C, strain pop2, hits give low values 1.04 | S. cerevisiae deletion strains, locus YOL012C, strain htz1 0.949 | S. cerevisiae deletion strains, locus YOL147C, strain pex11, hits give low values 1.01 | S. cerevisiae deletion strains, locus YOR001W, strain rrp6, hits give low values 1.01 | S. cerevisiae deletion strains, locus YOR061W, strain CKA2, hits give low values 1.01 | S. cerevisiae deletion strains, locus YOR069W, strain VPS5, hits give low values 1.01 | S. cerevisiae deletion strains, locus YOR070C, strain gyp1, hits give low values 1.02 | S. cerevisiae deletion strains, locus YOR080W, strain dia2, hits give low values 1.02 | S. cerevisiae deletion strains, locus YOR083W, strain WHI5, hits give low values 1.01 | S. cerevisiae deletion strains, locus YOR106W, strain vam3, hits give low values 0.983 | S. cerevisiae deletion strains, locus YOR136W, strain idh2, hits give low values 1.03 | S. cerevisiae deletion strains, locus YOR144C, strain elg1, hits give low values 1.01 | S. cerevisiae deletion strains, locus YOR184W, strain ser1, hits give low values 1.01 | S. cerevisiae deletion strains, locus YOR231W, strain MKK1, hits give low values 1.03 | S. cerevisiae deletion strains, locus YOR265W, strain rbl2, hits give low values 1 | S. cerevisiae deletion strains, locus YOR270C, strain vph1, hits give low values 1.05 | S. cerevisiae deletion strains, locus YOR290C, strain snf2, hits give low values 1.01 | S. cerevisiae deletion strains, locus YOR316C, strain cot1, hits give low values 1.01 | S. cerevisiae deletion strains, locus YPL051W, strain arl3, hits give low values 1.02 | S. cerevisiae deletion strains, locus YPL055C, strain LGE1, hits give low values 1.03 | S. cerevisiae deletion strains, locus YPL078C, strain atp4, hits give low values 0.998 | S. cerevisiae deletion strains, locus YPL106C, strain sse1, hits give low values 1.03 | S. cerevisiae deletion strains, locus YPL240C, strain hsp82, hits give low values 1.01 | S. cerevisiae deletion strains, locus YPL241C, strain CIN2, hits give low values 1.01 | S. cerevisiae deletion strains, locus YPL256C, strain CLN2, hits give low values 1.01 | S. cerevisiae deletion strains, locus YPR119W, strain clb2, hits give low values 1.01 | S. cerevisiae deletion strains, locus YPR141C, strain kar3, hits give low values 1.03 | S. cerevisiae deletion strains, locus YPR163C, strain tif3, hits give low values 1.02 | S. cerevisiae deletion strains, locus YPR167C, strain met16, hits give low values 1.03 | S. cerevisiae deletion strains, strain wtn01, hits give low values 0.994 | S. cerevisiae strains, strain wild type, hits give low values 1.01
